Screens: PubChem BioAssay, several laboratories
Shown are actives, neighbours in structure and some others; about 5.4% of the full set was active somewhere.
ALR H2O2 inh – human ALR oxidase inhibition via reduced H2O2 | purified ALR, DTT oxidation, H2O2 HRP-luminol luminescence | inhibition, % (test concentration not listed) | 3.8% of 290,000 active | AID 485317;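 active = mean replicate inhibition above about 79%, with every replicate also reaching it, limit read from the data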
Target sequence (P55789 whole entry, looked up): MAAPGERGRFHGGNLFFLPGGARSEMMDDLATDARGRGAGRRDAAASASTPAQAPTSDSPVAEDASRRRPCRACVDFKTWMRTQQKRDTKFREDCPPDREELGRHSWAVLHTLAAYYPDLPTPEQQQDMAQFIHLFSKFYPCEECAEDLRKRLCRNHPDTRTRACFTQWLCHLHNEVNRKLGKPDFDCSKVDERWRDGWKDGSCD
Exocytosis inh – blocks lytic granule exocytosis. inhibition, % at 10 µM. TALL-104 LAMP-1 surface exposure, flow cytometry; cells stimulated with thapsigargin and PMA. 0.66% of 360,000 active;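 active = inhibition above about 55%, limit read from the data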
PfM18AAP inh – blocks P. falciparum M18 aspartyl aminopeptidase; recombinant PfM18AAP, H-Glu-NHMec fluorogenic cleavage; inhibition, % at 7.35 µM; 1.2% of 290,000 active;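 active = inhibition above the campaign mean inhibition over all tested compounds plus 3 SD, cut at about 28% in these data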;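 also: 0% = plate median of test compound wells and 100% = 2 mM ZnCl2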
MIN6 prolif – inducers of beta-cell replication in MIN6 cells | MIN6 cells proliferation, ATPlite luminescence, 48 h; cells starved in 0.2% serum; 100% = growth in 10% serum | proliferation, % at 10 µM | 0.29% of 330,000 active | AID 2380;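 active = compounds whose signal lies at least 3.5 SD above the mean of all wells on their plate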;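 also: 0% = DMSO-treated cells in low-serum medium and 100% = 10% serum control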
GASC-1 inh – inhibitors of human GASC-1 (JMJD2C) demethylase | Q9H3R0 | GST-JMJD2C(1-420) H3K9me3 demethylation, DELFIA europium | inhibition, % at 2.35 µM | 0.069% of 330,000 active | AID 2099;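 active = more than half of a compound's replicate wells show inhibition beyond 50%, single wells judged on their own value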;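 also: signal counts dimethyl H3K9 product captured on neutravidin plate; 0% = median of DMSO wells and 100% = 0.3 times that DMSO median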
Target sequence (Q9H3R0 1-420 limits assumed): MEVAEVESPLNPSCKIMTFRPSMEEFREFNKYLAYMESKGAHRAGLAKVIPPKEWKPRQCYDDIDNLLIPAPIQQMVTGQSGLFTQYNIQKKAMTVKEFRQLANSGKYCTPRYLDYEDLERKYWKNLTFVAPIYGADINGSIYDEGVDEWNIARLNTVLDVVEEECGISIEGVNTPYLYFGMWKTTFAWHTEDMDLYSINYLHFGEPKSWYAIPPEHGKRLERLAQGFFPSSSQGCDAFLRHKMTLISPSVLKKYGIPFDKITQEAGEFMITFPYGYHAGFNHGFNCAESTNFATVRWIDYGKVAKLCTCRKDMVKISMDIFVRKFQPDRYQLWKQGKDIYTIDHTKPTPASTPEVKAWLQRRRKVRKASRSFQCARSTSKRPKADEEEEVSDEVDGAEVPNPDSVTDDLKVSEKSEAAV
SMARCA2 activ – increases SMARCA2 function in MMTV reporter cells; MG213 cells, MMTV-luciferase reporter, dexamethasone, overnight; activation, % at 9.1 µM; 1% of 370,000 active; AID 652017; in the data active = activation above about 7.8%;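 also: 0% = vehicle wells and 100% = reference activator wells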
* = called active by the depositor; x = no result shown.

SMILES | ALR H2O2 inh | Exocytosis inh | PfM18AAP inh | MIN6 prolif | GASC-1 inh | SMARCA2 activ
Cc1ccc(-c2cnc(SCCNC(=O)c3ccco3)[nH]2)cc1 | 94* | 0 | x | 1 | -6 | -1
COC(=O)C1CN(Cc2cn(Cc3ccccc3)nn2)CCS(=O)(=O)N1Cc1ccccc1 (configuration not stated) | x | x | x | x | x | -1
Cc1ccc(S(=O)(=O)/N=C2/NC(=O)/C(=C\c3cc(Br)cc(Br)c3O)S2)cc1 | 99* | -21 | 7 | -5 | -12 | x
C/C(=N\Nc1ccc(Cl)cc1)c1ccccn1 | 100* | 2 | -26 | -2 | -1 | 2
O=C(NCc1cccc(C(F)(F)F)c1)c1ccc2sc([C@H]3C[C@H](O)[C@@H](CO)O3)nc2c1 | x | -3 | x | x | x | -1
NC1=NC(=O)/C(=C/c2cn(CCC(=O)O)nc2-c2ccc(Cl)cc2)S1 | 98* | 4 | 2 | x | 7 | -2
Cn1c(SCC2CCCCC2)nnc1-c1ccco1 | x | x | x | x | x | -1
COc1ccc(CNC(=O)N2CCN(c3cccc(C)c3C)CC2)cc1OC | -4 | 4 | -1 | 0 | 7 | -4
CS(=O)(=O)c1ccc(S(=O)CC(=O)OCc2ccccc2)c([N+](=O)[O-])c1 (configuration not stated) | x | 97* | 11 | x | -7 | -14
Cc1ccc(C(=O)NCCc2nnc3ccc(SCC(=O)Nc4ccccc4F)nn23)cc1 | 97* | -5 | 6 | 1 | 2 | -2
COc1ccc(CNc2ccccc2)cc1Br | 83* | 4 | 4 | -4 | 2 | -2
Cc1ccc(N2C(=O)C(CC(=O)Nc3cccc(F)c3)N(C3CC3)C2=O)cc1 (configuration not stated) | 79* | -6 | 1 | -2 | 3 | 1
CCOc1ccc(C(=O)NNC2CC(=O)N(Cc3ccc(Cl)cc3)C2=O)cc1OC (configuration not stated) | 97* | -1 | -1 | -4 | 6 | 1
COc1ccc(CN(CCN2CCOCC2)C(=O)c2ccccc2C)cc1OC | x | x | x | x | x | -4
O=C(O)CCNc1ccc(NCCC(=O)O)c2c1C(=O)c1ccccc1C2=O | 99* | 7 | 13 | -4 | 9 | -4
CCCCN(C)C(=O)CNc1nnnn1-c1ccccc1 | x | x | x | x | x | -1
O=C(Cc1ccccc1)N1CCC(Oc2cccnc2)CC1 | x | x | x | x | x | -1
CC(=O)Nc1ccc(NC(=O)C2CCN(C(=O)C3CC(=O)N(c4ccc(C)cc4)C3)CC2)cc1 (configuration not stated) | -12 | -3 | -4 | 6 | -6 | -5
COc1ccc(-c2noc(-c3ccc(Cl)cc3)n2)cc1 | x | x | -3 | 1 | -2 | x
COc1ccc(C(=O)NC(=S)NNC(=O)CNC(=O)C2CCCCC2)cc1 | 99* | -6 | 7 | -4 | 7 | 0
CC(=O)c1ccc(N2CCN(C(=O)C3(S(=O)(=O)c4ccc(Cl)cc4)CC3)CC2)cc1 | -1 | -5 | 4 | -3 | 1 | -4
O=C(NCc1ccccc1)c1cccc(COc2ccc3c(c2)CCC3)c1 | x | 1 | -8 | 0 | -4 | 4
CN(C)c1ccc(NS(=O)(=O)c2cc3c4c(c2)CC(=O)N4CCC3)cc1 | 99* | 5 | -23 | -3 | -26 | 0
O=C(c1cccc(NC2=NC3CS(=O)(=O)CC3S2)c1)N1CCN(c2ncccn2)CC1 (configuration not stated) | -1 | 16 | -6 | -2 | 1 | -4
COc1ccc(N2C(=O)CSC2c2ccccc2[N+](=O)[O-])cc1 (configuration not stated) | 99* | 1 | -3 | -2 | 5 | 7
SMILES | ALR H2O2 inh | Exocytosis inh | PfM18AAP inh | MIN6 prolif | GASC-1 inh | SMARCA2 activ
Cc1ccc(-n2c(SCc3c(Cl)cccc3Cl)nnc2-c2ccco2)cc1 | x | x | x | x | x | -4
COC(=O)N/N=C/c1cn(Cc2ccc(F)cc2)c2ccccc12 | -2 | -4 | 3 | 4 | 5 | -3
Cn1c(=O)c2c(ncn2CC(=O)Nc2nc3ccc(F)cc3s2)n(C)c1=O | 99* | -2 | -6 | 1 | 2 | -1
N#Cc1c2n(c3c(=O)n(Cc4ccccc4)cnc13)CCCC2 | 84* | 3 | 1 | -3 | 7 | -1
N#C/C(=C\c1ccc(O)c(O)c1)C(=O)N1CCc2ccccc21 | 99* | 3 | x | -4 | -1 | -1
Cc1ccc(/C=N/NC(=O)c2c(C)nc3ccc(Cl)cn23)cc1 | x | x | x | x | x | 5
COc1cc(/C=N/NC(=O)c2cc(-c3ccc4c(c3)OCO4)n[nH]2)ccc1O | 91* | 10 | 5 | 4 | -1 | 3
Cc1[nH]c2ccc(-c3nnc(SCC(=O)NCc4ccco4)n3Cc3ccccc3)cc2c1C | -5 | 87* | -9 | 1 | -1 | -1
CC(=O)Nc1ccc(N2CCCC2)cc1 | 11 | 0 | 13 | -3 | 2 | 3
CC(C)OC(=O)C(=O)NNc1ccccc1 | 100* | -8 | -9 | -2 | 4 | 4
N#CCCCc1cn(-c2ccc(-c3noc4c3C(=O)N(CC(=O)N3CCOCC3)CC4)cc2)nn1 | x | x | x | x | x | -3
CN(Cc1ccc2c(c1)CCCN2C)C(=O)[C@@H](Cc1ccccc1)NC(=O)[C@H]1O[C@@H](n2ccc(=O)[nH]c2=O)[C@H](O)[C@@H]1O | x | x | x | x | x | -1
CCNC(=S)NNC(=S)NCc1ccccc1 | 50 | 0 | 32* | 1 | 7 | -2
CCn1c(SCC(=O)N/N=C/c2cc(OC)c(O)c(OC)c2)nc2ccccc21 | 99* | 0 | 19 | 4 | -3 | -1
COc1cc(NC(=O)COC(=O)/C=C/c2ccc(O)c(OC)c2)cc(OC)c1 | -4 | -5 | 8 | -4 | 5 | -3
CCOC(=O)CN1C(=O)S/C(=C\c2ccc(-c3ccc(C(=O)O)c(Cl)c3)o2)C1=O | 55 | -4 | 7 | -1 | -10 | -2
CC(NC(=O)c1ccc(N2CCCC2)c([N+](=O)[O-])c1)c1ccc(S(N)(=O)=O)cc1 (configuration not stated) | 98* | 26 | 0 | -4 | -32 | 0
COc1ccc(NC2CCCN(C(=O)c3cn(C)c4ccccc34)C2)cc1 (configuration not stated) | 99* | -1 | 2 | 1 | 0 | 5
COc1cccc(CNC(=O)[C@H]2CCCN2C(=O)[C@H]2CCCN2C(=O)c2ccc(OC(F)(F)F)cc2)c1 | x | x | x | x | x | -5
CN(C)c1ccc(CNC(=O)c2cc(S(=O)(=O)N3CCCC3)cn2C)cc1 | 98* | 0 | 10 | 1 | 31 | -1
O=C(Cn1nnc(-c2ccc(N3CCOCC3)cc2)n1)c1ccccc1 | x | x | x | x | x | -2
CCCC(=O)Nc1ccc(N2CCCCC2)cc1 | 82* | 0 | 2 | 0 | 0 | 6
